TRHR PAM – qHTS for Small Molecule Agonists and Allosteric Enhancers of Human TRH Receptor: Primary Screen for Enhancers | TRHR cells, fluo-8 calcium fluorescence, EC20 TRH enhancement | enhancement, % at 2 µM | actives 0.66% (n = 360,000); in the data active = enhancement above about 30%; note: 0% is about no effect
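Enhancer read-out: after compound pinning and an initial kinetic agonist-mode read, an EC20 of TRH (10 nM final) was injected and fluo-8 calcium signal (Ex 480/Em 530) followed at 1 s/cycle for 100 cycles in TRHR-expressing cells.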
TRHR agonist – qHTS for Small Molecule Agonists and Allosteric Enhancers of Human TRH Receptor: Primary Screen for Agonists. activation, % at 2 µM. Thyrotropin-releasing hormone receptor (Homo sapiens), P34981. TRHR cells, calcium flux fluo-8, FDSS agonist mode. actives 0.18% (n = 360,000); in the data active = activation above about 30%; note: 0% is about no effect
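In this calcium-flux screen, cells bearing human TRHR are dye-loaded with fluo-8, baselined for 10 cycles, then exposed to library compounds; positive kinetic calcium responses during the agonist phase mark hits, with TRH as control.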
TRPML1 blocker – qHTS for Inhibitors of the Human Mucolipin Transient Receptor Potential 1 (TRPML1); Mucolipin-1 (Homo sapiens), Q9GZU1; activity change, negative = inhibition, % (test concentration not listed); actives 0.02% (n = 390,000); TRPML1-inducible cells, Ca2+ dye fluorescence, FDSS; stronger effect = lower value; inhibition of EC80 agonist-evoked calcium signal; in the data active = activity change below about -50%; inconclusive = between about -30% and that limit;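 note: stimulus is agonist 54-4 at its EC80 concentration; % is set by controls: 0 for no effect and ±100 for the full control effect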
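Calcium fluorescence in TRPML1-DL cells induced overnight with Tet: a 110 s read after compound pin addition, then a 110 s antagonist read after challenge with 54-4 at 4 uM final (EC80).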
TRPV1 agonist – HTS Assay for Compounds that Act as Agonists of the Vanilloid Receptor 1; actives 0.19% (n = 320,000); activation, % at 8.33 µM; AID 540275, 2011; TRPV1-expressing cells, Fluo-8 calcium influx, agonist mode; Transient receptor potential cation channel subfamily V member 1 (Homo sapiens), Q8NER1; in the data active = activation above about 80%; inconclusive = between about 30% and that limit; note: 0% is about no effect
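Fluo-8 calcium influx in TRPV1-expressing cells, kinetic read (ex 480/em 520 nm). Compound added and read 3 min for agonist activity, followed by capsaicin at EC20 final and 2 min further read for enhancement.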
TRPV1 potentiator – HTS Assay for Compounds that Act as Potentiators of the Vanilloid Receptor 1; TRPV1-expressing cells, Fluo-8 calcium influx, capsaicin EC20 potentiation; potentiation, % at 8.33 µM; actives 0.02% (n = 320,000); AID 540277, 2011; in the data active = potentiation above about 80%; inconclusive = between about 30% and that limit; note: 0% is about no effect
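Cells expressing TRPV1 were dye-loaded with Fluo-8 and read kinetically: 10 s baseline, 3 min after compound (agonist portion), then 2 min after EC20 capsaicin (allosteric enhancer portion). Calcium-bound dye fluorescence at 480/520 nm.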
TRPML1 ag – qHTS for Agonists of the Human Mucolipin Transient Receptor Potential 1 (TRPML1); Mucolipin-1 (Homo sapiens), Q9GZU1; activation, % (test concentration not listed); TRPML1-expressing cells, Ca2+ dye fluorescence, FDSS; actives 0.12% (n = 410,000); in the data active = activation above about 50%; inconclusive = mostly about 30% to 49%; note: 0% is about no effect
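In this qHTS format, compounds were pin-transferred onto Ca8-dye-loaded TRPML1-DL cells induced with Tet overnight, and intracellular Ca2+ fluorescence was recorded kinetically for 110 s after a 10 s baseline. A subsequent 4uM final 54-4 (EC80) addition followed by a second 110 s read served as the antagonist phase.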
* marks the source's active call; other numbers are inactive results; ? = inconclusive; · = not tested or not shown. In the library only some 0.99% were active in any assay of this set; here they are far more common.

SMILES	TRHR PAM	TRHR agonist	TRPML1 blocker	TRPV1 agonist	TRPV1 potentiator	TRPML1 ag
COc1ccc(S(=O)(=O)N2CCCC(C(=O)Nc3ccc(OC)c(OC)c3)C2)cc1 (stereo not given)	2.7	-0.3	0.9	6.0	3.2	5.2
CCc1nc(Nc2ccc(O)cc2)c2oc3ccccc3c2n1	-7.4	-1.4	47.5	?	-5.8	2.8
O=C(Nc1ccc(F)cc1F)c1cc2ccc3cccnc3c2[nH]1	-6.9	0.9	8.3	·	·	-0.1
Cc1cccc(Nc2nc(C#N)nc(NC3CCCC3)n2)c1	-2.2	0.9	·	·	·	·
COc1cc(C2NC(=O)NC(c3ccccc3)=C2C(C)=O)cc(Cl)c1OCC(=O)O (stereo not given)	32.7*	0.0	-4.2	-1.2	-36.5	-0.1
N#Cc1ccc(NC(=O)Nc2ccc(Oc3ccc(NC(=O)Nc4ccc(C#N)cc4)cc3)cc2)cc1	37.1*	0.4	2.0	?	7.0	-0.8
Cc1nc(N2CCN(C)CC2)c2nnn(Cc3ccccc3)c2n1	·	·	·	·	·	-0.6
COC(=O)/C=C/c1ccc2c(c1)S(=O)(=O)N(C1CCCC1)[C@H]2CC(=O)OC	·	·	·	·	·	1.4
O=C(N/N=C/c1c(O)n(-c2ccc(Cl)cn2)c(=O)c2ccccc12)C1CC1	4.6	1.7	-10.3	-6.0	13.4	-0.1
Cc1ccc(C2/C(=C(\O)c3c(C)nc4c(C)cccn34)C(=O)C(=O)N2CCN(C)C)o1 (stereo not given)	·	·	-9.3	·	·	0.5
CCN1CCN(C(=O)c2cnn(-c3cccc(Cl)c3)c2C2CCN(C(=O)OC(C)(C)C)CC2)CC1	37.3*	1.8	4.4	·	·	1.0
CCOCC(=O)Nc1ccccc1C(=O)OCC	-1.7	-1.3	28.5	-0.8	-6.3	-0.4
O=c1[nH]c2ccc(S(=O)(=O)N3CCN(S(=O)(=O)c4c(F)cccc4F)CC3)cc2[nH]c1=O	-5.7	0.2	·	·	·	·
Cc1cccc(C(=O)NNC(=O)c2c(-c3ccccc3Cl)noc2C)c1O	30.8*	-0.1	1.8	1.6	0.7	0.7
Cn1nnnc1Sc1ncnc2scc(-c3cccc(C#N)c3)c12	-4.5	-0.9	·	·	·	·
CCOC(=O)C1=C(C)N(c2ccc(Cl)cc2)C(=O)NC1c1cccc([N+](=O)[O-])c1 (stereo not given)	-3.6	-1.2	15.3	-11.5	-1.7	0.6
O=C(NNc1ccccc1F)c1sccc1Cl	·	·	·	·	·	-0.5
CCC(C)(C)c1ccc(OCC(=O)Nc2ccncc2)cc1	1.6	-0.2	14.3	89.9*	-6.8	-0.4
CCOC(=O)/C(=C/C=C1\Sc2cc(OCC)c(OCC)cc2N1CC)C(C)=O	48.1*	244.1*	-22.8	?	-7.2	77.4*
CCCNC(=O)/C=C/c1ccc(C(C)C)cc1	35.2*	-0.6	-23.2	?	-19.4	1.7
Cc1cc(C(=O)NNC(=S)NCc2ccccc2)cs1	0.9	-0.4	47.5	2.3	1.9	-0.6
Cc1cc(Oc2ccc(Cl)cc2Cl)nc(C#N)n1	·	·	·	·	·	-1.0
O=C1c2ccccc2NC(c2ccc(-c3ccccc3F)o2)N1O (stereo not given)	36.1*	-0.7	·	-0.2	3.8	·
CCN(CC)c1ccc(/C=C/C(=O)C2C(=O)C=C(C)OC2=O)cc1 (stereo not given)	39.6*	221.8*	-12.1	93.5*	12.0	127.3*
O=C1OC2(c3ccccc31)c1cc(I)c(O)c(I)c1Oc1c2cc(I)c(O)c1I	-10.0	241.6*	·	88.1*	-22.8	·
SMILES	TRHR PAM	TRHR agonist	TRPML1 blocker	TRPV1 agonist	TRPV1 potentiator	TRPML1 ag
CCOC(=O)/C(=C/c1ccc(N2CCC(c3ccccc3)=N2)cc1)C(C)=O	-0.9	46.0*	5.2	18.6	-7.0	?
COc1cc(/C=N/N2C(=O)CSC2=S)ccc1O	1.1	5.6	-15.4	-0.5	3.1	1.6
Cc1csc(NC(=O)c2ccc(COc3ccccc3)o2)n1	30.4*	-1.2	14.1	3.1	-2.8	0.8
CCc1nc2c(c(=O)c3ccccc3n2C)c(=O)n1C1CCCCCC1	-9.8	39.0*	1.1	23.2	-23.4	?
COc1ccc(OC)c(S(=O)(=O)N2CCN(Cc3ccccc3)CC2)c1	30.5*	0.0	·	5.1	-7.7	·
COC(=O)/C=c1/s/c(=C(/C#N)C(=O)N2CCCCC2)n(-c2ccccc2)c1=O	-1.5	1.2	-4.7	-1.4	3.1	0.1
CC(=O)Nc1ccc(Nc2nc(Nc3ccc(Cl)cc3)nc(N3CCOCC3)n2)cc1	·	·	·	·	·	-0.9
Cc1cc2c(s1)c1cnn(Cc3cc(F)c(F)c(F)c3F)c(=O)c1n2C	1.6	0.0	·	·	·	·
COC(=O)c1[nH]c2ccc(C)cc2c1NC(=O)CN1CCCC(C)(C)C1	3.4	0.2	33.2	89.0*	-12.1	-0.2
CCCCN(C(=O)C1CC(=O)N(CCc2ccc(OC)c(OC)c2)C1)c1c(N)n(CCCC)c(=O)[nH]c1=O (stereo not given)	30.3*	-0.1	20.7	1.8	-19.3	1.5
CC(=O)Oc1ccc(-c2nc(-c3ccccc3)no2)cc1	·	·	·	·	·	-0.5
O=C(Nc1cccc2ccccc12)/C(=C/c1cccc([N+](=O)[O-])c1)NC(=O)c1cccs1	33.8*	-0.3	6.2	-2.4	8.1	0.2
COc1ccc(/C=C/C(=O)Nc2ccc(N3CCOCC3)cc2)cc1	16.9	0.8	-13.3	?	-14.3	0.3
Cc1ccc(NC(=O)CN(C)Cc2cccs2)cc1Cl	32.5*	0.1	-5.1	5.7	-9.9	-0.4
CCOc1cc(/C=C2\N=C(SC(C)C(N)=O)N(c3ccc(OC(F)F)cc3)C2=O)ccc1O (stereo not given)	18.6	32.0*	-5.8	5.0	9.8	10.9
O=C1CN(CCN2CC(=O)NC(=O)C2)CC(=O)N1	·	·	·	·	·	-0.4
COc1ccc(NS(=O)(=O)c2cc(NC(=O)c3cnc(C)cn3)ccc2N2CCCCC2)cc1	-2.0	-0.1	44.8	90.2*	-3.2	-0.4
O=C(/C=C/c1ccccc1)N1c2ccccc2Sc2ccc(C(F)(F)F)cc21	-3.3	1.2	28.5	19.5	2.7	0.4
CCCCCCOc1ccc(CC(=O)O)cc1	·	·	·	·	·	0.1
CCOC(=O)Cn1nnnc1CN1CCN(c2ccc(OC)cc2)CC1	33.6*	0.8	-2.3	-0.5	6.4	-0.4
CCCCC(CC)C(=O)Nc1cc(C(=O)NCCC)ccc1N1CCC2(CC1)CC(c1ccccc1)=NO2 (stereo not given)	37.6*	0.2	20.5	-0.7	-15.7	1.2

Source: PubChem
